69 sequences from PubChem BioAssay AID1508600 (Functional Genomics Laboratory (NCATS/FGL), 2020) can be followed below.

Hit rate of the full screen: of about 53,000 sequences, about 3,700 (7%) were called active.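 Rule for the calls: active = gene knockdowns whose robust z-score for IL-1 alpha signal is at least 2 or at most -2, so actives lie on both sides; inactive = the rest.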 The sample as a whole holds a higher share of actives than the screen did.

A short description of this test: Components of the Cytosolic LPS Sensing Pathway: Gene Identification via Genome-wide siRNA Screen.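 Note: robust z of the log signal after scaling to non-targeting control siRNA wells of the plate.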 The conditions noted are these: RAW264.7 macrophages, IL-1a HTRF, actives lie on both sides, screened at 100 nM (by protocol), cells primed 5 h with Pam3CSK4 first. The essentials:
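Knockdown: 100 nM siRNA, 48h, RAW264.7. Stimulation: Pam3CSK4 5 h, then LipidA via TransIT-TKO 24 h. Output: supernatant IL-1a HTRF, negative-control-normalized, log robust z-score; viability by CellTiter-Glo.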
(TR-FRET usually uses a lanthanide donor and a delayed reading to cut background.)
Take GGCAUAACCAAAAGAAAGUTT against 4933427E11Rik: the z-score is 0.648 (inactive). For GCACAGGUUCAAGUGGAACTT against Prnd, the z-score is -1.41 (inactive). On to GGUAUUCCAAUAACUGUACTT against Fip1l1, for which the z-score was -0.269 (inactive). With GGAAAAUGCUCACAUAGUGTT against Pak1ip1, the z-score is 0.442 (inactive).

With GGUGGUGAUUCACCUCCAATT against Tnfrsf12a, the z-score is -2.23 (active). Regarding GGUGAUGAUGUCCAGAAGUTT against Kdm4d, the z-score was -0.913 (inactive). For the sequence CCACCUUUCGUGCAUUAUCTT against Coro6, the z-score was 1.32 (inactive). As to UGCCUCAAUCAUAAGUCCCTT against Olfr730, the z-score was -0.551 (inactive). For GGGCACCACAGAAAGGAAUTT against Olfr376, the z-score was -0.525 (inactive). To GGAAAAACAUGCCAAAAAATT against Mettl15 belongs -0.222 (inactive); to GGAAUUAUCUUCAUCCCUGTT against Abhd10, -4.79 (active); to GGUAAUGGGAGCUAGUUUATT against 6330549D23Rik, -0.259 (inactive). As to GGUGUGAUGGAGUUCUUAUTT against Ndufs1, the z-score was -0.94 (inactive).

GGAUAUCAAGGGAUCAGACTT against Chchd4: the z-score is 0.00163 (inactive). Turning to GGAGUUUGAUCAGAUCCUATT against Asf1b, the z-score was 1.74 (inactive). Turning to GGAUACCAAGAUUCCAAAUTT against Pik3r4, the z-score is 2.19 (active).

With GCUAUUUUGGGACGAGUCATT against Col13a1, the z-score was -0.7 (inactive). Consider GGUCUUACCUUUUGAAAAATT against Mtbp, for which the z-score is 0.0999 (inactive). On to CGUACAUCAGAAUGUUAAUTT against Fkbp4, for which the z-score is 1.46 (inactive). In the case of GGUAGAUAACCUGAUUUAUTT against Slc7a6, the z-score was 2.22 (active). Turning to GGAUGGGAUGAAAAUUGAATT against Papolg, the z-score was -0.566 (inactive). With “GGAGCUUUUGGACCACUUGTT against Tmod1”, the z-score was -0.892 (inactive). To GGCAAAUAGUUUCUUCAAUTT against Npnt belongs -0.485 (inactive); to GCAGCGGAGGGUCAAAGAATT against Pym1, 0.783 (inactive); to GGCACUGUAGACAAACUCUTT against Stxbp1, -0.468 (inactive). GGAGAUUGAACAGUCAAACTT against Pex5: the z-score is 3.01 (active). To GGAUGAGCUGAGGAAAUCCTT against Psd2 belongs -0.535 (inactive); to GAAUCCGAGAUACGAGCCUTT against H2-D4, 0.0829 (inactive). Consider GGUGAUCAUGCUAACCUUUTT against Pcolce, for which the z-score is 0.436 (inactive).

Consider GACUGAGCUUCUGUGAUGGTT against Olfr921, for which the z-score was -2.5 (active). As for GGGACCAGAUAGAAAUUAUTT against Arhgef25, the z-score was 0.414 (inactive). Turning to CGUGCUCAUUUAGGUUAUATT against Zfp57, the z-score was 1.15 (inactive).

With CCUCAUUUCAACCAUUCACTT against Lyzl6, the z-score is -2.36 (active). To GAUCCUCACGAAAUAGGUATT against Olfr1372-ps1 belongs 0.737 (inactive); to GGAUUUGAGUUGAAGCGUGTT against Zscan20, -0.129 (inactive). To GUAUGCUAGCAUGAUCAACTT against Ndufa3 belongs 1.05 (inactive); to GCCAUAGAAGUAGAAGUAGTT against Rbmx2, -2.29 (active). GCAAUCUGUUUAGAGAGAGTT against Slc10a5: the z-score was -1.16 (inactive). On to GGAUAGCUUGAUCAAUCUUTT against Cisd2, for which the z-score is -0.13 (inactive). Take GGUUGUGGUCUUUGUUCUGTT against Olfr923: the z-score is -1.11 (inactive). For GGGUUCAACACAGCCAAUGTT against Fam151a, the z-score was 0.987 (inactive). Turning to GGACAAAAACAAAUGUGAGTT against 4933417A18Rik, the z-score was -2.43 (active). Regarding GUGACACCUUUAUGGAGAGTT against Olfr1271, the z-score was 0.267 (inactive). To CGUGGUUCCUCUUUGGUGUTT against Kcnj10 belongs -0.217 (inactive); to GCGGCAGAUCUUCGAUUUCTT against Nkain1, 0.168 (inactive). Take CGUGAAGAUUCUUAAGGCGTT against Ppil1: the z-score is 0.716 (inactive). Take GCCACUCACCUGUAGUUCUTT against BC049715: the z-score was 0.0758 (inactive). Turning to GGUUUUUGUUAAGGUCAAUTT against Abca16, the z-score is 0.209 (inactive). For the sequence GGUAAGCUAGGUUGCCCACTT against Gabarapl1, the z-score is 1.91 (inactive). To GGUUAAACUUGGUGAAUUATT against Kcnj16 belongs 0.901 (inactive).

In the case of CGAAGAUAUUACUAUUCUGTT against Lama2, the z-score is 1.65 (inactive).

On to CGUGCCAUAAUACACUAUCTT against Gng5, for which the z-score is 2.79 (active).

For the sequence CCGCACCAUUCAGCUUUUUTT against Mmgt2, the z-score was 0.446 (inactive). With CCAGUCACUAUUUGAGUGUTT against Erg, the z-score was 1.9 (inactive). For the sequence CGAUGCAAAAAGAAUAGACTT against Mark1, the z-score was 0.673 (inactive). To GGAAGUCUUAGAAGUAGCCTT against Diaph3 belongs 0.691 (inactive); to GGUAUUAUGACUGUAAAGGTT against Endou, 0.0412 (inactive).

In the case of CGGUAAACAUCAGUAAUGATT against Drd5, the z-score is 0.0608 (inactive). To CCAGAACGCGGAGCAAAUUTT against Sec63 belongs 2.13 (active); to “GAUUCAGCAUUAUUUCUGUTT against Olfr980”, 0.524 (inactive); to GCCAAUGAGAGUAGGAAAGTT against Elovl3, 1.43 (inactive). Regarding GCCCUGAUGCAAGCUUGUGTT against Gprin3, the z-score is 0.193 (inactive).

GCCAUCAACAGCAUUUACATT against Glt8d2: the z-score is -0.455 (inactive). As for GGGAAUACAUUUUAUCUUCTT against Cpox, the z-score was -0.16 (inactive).

On to CCCUCAAGGCUGAUAAACATT against Il17b, for which the z-score is -2.26 (active).

Take GCUUUCCGGAAUACGAGCUTT against Snapc3: the z-score is -0.638 (inactive). Take CGGCUCCAGGCAAAUAUGGTT against Ezh1: the z-score is -1.64 (inactive). On to GGUACAGCUGGUUCUCUUUTT against Olfr1018, for which the z-score is 1.2 (inactive). With GGGAAACAAAAAAGAUUUCTT against Ptpn13, the z-score is 0.619 (inactive).
